Experimental data taken from PubChem BioAssay.
Activity calls are given as the source filed them.

Experiments:
[1] = binders of probe aFSTL3 on microarray, primary screen, stem cell growth factor project, biochemical, small-molecule microarray, fluorescence 635/667 (AID 1064); details: higher = more signal;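 further: measures binding of the biotinylated anti-FSTL3 antibody to printed compounds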
[2] = binders from COS7 lysate, DM2A8 probe, primary screen, torsin A project, cell lysate, small-molecule microarray, fluorescence 635/667 (AID 1065); details: higher = more signal, COS7 lysate expressing mutant human TOR1A
[3] = binders of probe aFGF2 on microarray, primary screen, stem cell growth factor project, biochemical, small-molecule microarray, fluorescence 635/667 (AID 1067); details: higher = more signal;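 further: measures binding of biotinylated aFGF2 protein to printed compounds on slides; z-score merges feature fluorescence and signal-to-noise across triplicate slides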
[4] = binders of probe aFGF10 on microarray, primary screen, stem cell growth factor project, biochemical, small-molecule microarray, fluorescence 635/667 (AID 1071); details: higher = more signal;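 further: score merges 667 nm spot intensity and signal to noise from triplicate slides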
[5] = biological target: Neurogenic locus notch homolog protein 2 (Homo sapiens) (UniProt Q04721); assay: Notch2 binders on small-molecule microarrays, primary screen, biochemical, small-molecule microarray, 635 nm fluorescence, stem cell growth factors (AID 1073); details: Notch2 binding, higher = more signal
Chain of Neurogenic locus notch homolog protein 2 (Homo sapiens) (Q04721 whole entry, looked up, canonical isoform): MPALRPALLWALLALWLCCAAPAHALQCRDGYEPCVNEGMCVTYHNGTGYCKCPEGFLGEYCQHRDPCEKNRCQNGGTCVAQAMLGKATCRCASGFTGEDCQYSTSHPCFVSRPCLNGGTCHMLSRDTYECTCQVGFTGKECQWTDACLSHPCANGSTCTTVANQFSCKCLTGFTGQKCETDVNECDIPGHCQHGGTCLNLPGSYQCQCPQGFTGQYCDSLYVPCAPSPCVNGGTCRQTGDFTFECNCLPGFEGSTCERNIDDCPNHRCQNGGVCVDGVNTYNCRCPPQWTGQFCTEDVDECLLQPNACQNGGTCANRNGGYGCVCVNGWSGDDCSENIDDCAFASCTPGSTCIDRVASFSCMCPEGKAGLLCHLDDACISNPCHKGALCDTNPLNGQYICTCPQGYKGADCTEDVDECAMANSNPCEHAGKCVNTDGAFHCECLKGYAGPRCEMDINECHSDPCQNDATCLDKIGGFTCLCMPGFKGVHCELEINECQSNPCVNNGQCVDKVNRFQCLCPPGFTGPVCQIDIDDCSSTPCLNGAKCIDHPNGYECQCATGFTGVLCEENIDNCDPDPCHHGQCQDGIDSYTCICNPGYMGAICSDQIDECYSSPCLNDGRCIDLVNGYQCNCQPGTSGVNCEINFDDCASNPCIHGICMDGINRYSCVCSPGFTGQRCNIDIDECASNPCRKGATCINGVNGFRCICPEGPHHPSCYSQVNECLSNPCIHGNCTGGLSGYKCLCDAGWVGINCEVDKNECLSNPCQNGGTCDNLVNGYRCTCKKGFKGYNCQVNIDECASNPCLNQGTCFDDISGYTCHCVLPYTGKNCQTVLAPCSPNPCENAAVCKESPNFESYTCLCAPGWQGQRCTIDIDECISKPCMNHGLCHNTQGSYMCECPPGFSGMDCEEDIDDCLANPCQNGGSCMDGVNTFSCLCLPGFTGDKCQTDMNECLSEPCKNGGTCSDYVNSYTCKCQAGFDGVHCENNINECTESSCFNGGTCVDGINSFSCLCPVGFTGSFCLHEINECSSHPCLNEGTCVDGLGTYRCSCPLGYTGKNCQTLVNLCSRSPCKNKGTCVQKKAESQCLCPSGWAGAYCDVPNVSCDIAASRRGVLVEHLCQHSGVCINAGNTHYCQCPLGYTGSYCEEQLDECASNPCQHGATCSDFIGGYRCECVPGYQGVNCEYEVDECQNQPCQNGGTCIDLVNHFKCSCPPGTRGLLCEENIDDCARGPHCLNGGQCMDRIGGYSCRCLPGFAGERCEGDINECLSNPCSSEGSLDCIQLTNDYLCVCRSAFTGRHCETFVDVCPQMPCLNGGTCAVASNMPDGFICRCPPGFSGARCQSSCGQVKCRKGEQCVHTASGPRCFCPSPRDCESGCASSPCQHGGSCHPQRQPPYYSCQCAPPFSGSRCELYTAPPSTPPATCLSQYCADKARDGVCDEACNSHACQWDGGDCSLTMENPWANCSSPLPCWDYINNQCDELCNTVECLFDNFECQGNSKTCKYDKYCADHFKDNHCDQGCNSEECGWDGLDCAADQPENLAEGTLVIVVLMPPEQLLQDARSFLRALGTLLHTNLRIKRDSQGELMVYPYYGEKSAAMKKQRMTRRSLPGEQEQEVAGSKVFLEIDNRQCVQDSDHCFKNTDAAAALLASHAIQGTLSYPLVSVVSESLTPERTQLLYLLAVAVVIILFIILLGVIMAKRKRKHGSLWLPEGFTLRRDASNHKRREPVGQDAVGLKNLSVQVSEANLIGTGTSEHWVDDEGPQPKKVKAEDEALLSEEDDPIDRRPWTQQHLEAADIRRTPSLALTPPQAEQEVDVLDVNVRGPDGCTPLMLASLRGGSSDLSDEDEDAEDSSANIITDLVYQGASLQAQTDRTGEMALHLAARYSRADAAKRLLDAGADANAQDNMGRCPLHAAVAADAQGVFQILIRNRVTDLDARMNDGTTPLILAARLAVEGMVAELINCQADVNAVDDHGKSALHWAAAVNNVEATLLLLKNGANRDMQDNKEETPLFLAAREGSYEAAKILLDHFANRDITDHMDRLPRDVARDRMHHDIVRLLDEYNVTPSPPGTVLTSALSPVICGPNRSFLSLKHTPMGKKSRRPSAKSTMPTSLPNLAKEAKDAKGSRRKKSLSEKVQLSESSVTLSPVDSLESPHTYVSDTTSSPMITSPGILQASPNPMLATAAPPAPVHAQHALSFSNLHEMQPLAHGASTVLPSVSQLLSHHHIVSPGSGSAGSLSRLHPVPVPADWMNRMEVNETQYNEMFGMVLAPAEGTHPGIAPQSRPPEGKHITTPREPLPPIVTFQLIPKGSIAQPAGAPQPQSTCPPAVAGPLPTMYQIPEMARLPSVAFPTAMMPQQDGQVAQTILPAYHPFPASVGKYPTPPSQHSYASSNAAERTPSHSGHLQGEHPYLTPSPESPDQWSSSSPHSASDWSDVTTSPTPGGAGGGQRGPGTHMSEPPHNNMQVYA

[6] = biological target: Pro-neuregulin-1, membrane-bound isoform (Homo sapiens) (UniProt Q02297); assay: NRG1 binders on small-molecule microarrays, primary screen, psychiatric disease protein project, biochemical, small-molecule microarray, fluorescence 635/667 (AID 1075); details: NRG1 binding, 635 nm fluorescence, higher = more signal;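 further: score combines 667 nm spot fluorescence with signal to noise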
Chain of Pro-neuregulin-1, membrane-bound isoform (Homo sapiens) (Q02297 whole entry, looked up, the tested form may be a part, canonical isoform): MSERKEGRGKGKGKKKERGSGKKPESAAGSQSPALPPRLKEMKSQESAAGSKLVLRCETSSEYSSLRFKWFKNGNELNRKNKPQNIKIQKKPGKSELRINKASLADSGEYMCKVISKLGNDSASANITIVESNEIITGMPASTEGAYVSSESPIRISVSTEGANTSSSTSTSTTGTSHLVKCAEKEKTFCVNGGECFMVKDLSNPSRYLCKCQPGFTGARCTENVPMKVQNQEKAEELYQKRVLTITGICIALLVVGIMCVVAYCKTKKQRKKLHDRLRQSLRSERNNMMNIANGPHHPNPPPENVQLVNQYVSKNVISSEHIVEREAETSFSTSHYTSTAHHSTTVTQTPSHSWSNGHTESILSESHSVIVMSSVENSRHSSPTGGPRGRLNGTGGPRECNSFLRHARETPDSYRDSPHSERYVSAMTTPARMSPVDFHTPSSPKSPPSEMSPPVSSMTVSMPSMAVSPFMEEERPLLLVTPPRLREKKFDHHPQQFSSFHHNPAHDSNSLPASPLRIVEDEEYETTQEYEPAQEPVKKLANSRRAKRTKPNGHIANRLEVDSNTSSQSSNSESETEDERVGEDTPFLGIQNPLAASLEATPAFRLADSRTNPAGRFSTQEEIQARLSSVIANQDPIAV

[7] = test system: Neuregulin-1 EGF-like domain; assay: binders of neuregulin-1 EGF-like domain, primary screen, biochemical, small-molecule microarray, 635 nm fluorescence (AID 1081); details: small-molecule microarray binding, higher = more signal;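 further: binding of the protein to compounds printed on small-molecule microarray slides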
[8] = FRG1 promoter luciferase signal modulators, primary screen, FRG1 inhibition for FSHD, cell-based, C2C12 myotubes, firefly/Renilla luciferase, luminescence (AID 1084); details: higher = more signal, called active from +8 up or from −8 down
[9] = binders of probe aFST on microarray, primary screen, stem cell growth factor project, biochemical, small-molecule microarray, fluorescence 635/667 (AID 1086); details: higher = more signal;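 further: score merges 667 nm fluorescence with signal-to-noise of each printed compound spot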
[10] = binders of probe aHhip on microarray, primary screen, stem cell growth factor project, biochemical, small-molecule microarray, fluorescence 635/667 (AID 1087); details: higher = more signal;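 further: score merges spot fluorescence at 667nm with spot signal to noise ratio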
[11] = test system: PRMT1 (protein arginine N-methyltransferase 1); assay: PRMT1 binders on small-molecule microarrays, primary screen, biochemical, small-molecule microarray, 635 nm fluorescence (AID 1088); details: small-molecule microarray binding, higher = more signal;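 further: binding of Prmt1 protein to compounds spotted on small-molecule microarray slides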
[12] = yeast growth modulation, basal conditions, primary screen, YJM789 clinical isolate, OD600, 24 h (AID 1089);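 further: growth of clinical yeast isolate S. cerevisiae YJM 789 seeded 1000 cells per well; test concentration not given here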; details: S. cerevisiae YJM789 growth, higher = more signal, called active from +8 up or from −8 down
[13] = fission yeast growth modulation, primary screen, strain 972, OD600, 24 h, no modulator (AID 1090);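 further: basal condition with compound alone and no growth modifier present; test concentration not given here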; details: S. pombe 972 growth, higher = more signal, called active from +8 up or from −8 down
[14] = S. cerevisiae growth modulation with rapamycin, primary screen, strain BY4716, OD600, 96 h (AID 1091); details: higher = more signal, called active from +8 up or from −8 down; further: test concentration not given here
[15] = biological target: Torsin-1A-interacting protein 2 (Homo sapiens) (UniProt Q8NFQ8); assay: LULL1 binders on small-molecule microarray, primary screen, cell lysate, human LULL1 lysate, 635/667 nm fluorescence (AID 1092); details: hLULL1 lysate binding, 635 nm fluorescence, higher = more signal;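 further: probe is lysate of COS7 cells overexpressing human LULL1; score merges per-feature 667 nm fluorescence with signal-to-noise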
Chain of Torsin-1A-interacting protein 2 (Homo sapiens) (Q8NFQ8 whole entry, looked up): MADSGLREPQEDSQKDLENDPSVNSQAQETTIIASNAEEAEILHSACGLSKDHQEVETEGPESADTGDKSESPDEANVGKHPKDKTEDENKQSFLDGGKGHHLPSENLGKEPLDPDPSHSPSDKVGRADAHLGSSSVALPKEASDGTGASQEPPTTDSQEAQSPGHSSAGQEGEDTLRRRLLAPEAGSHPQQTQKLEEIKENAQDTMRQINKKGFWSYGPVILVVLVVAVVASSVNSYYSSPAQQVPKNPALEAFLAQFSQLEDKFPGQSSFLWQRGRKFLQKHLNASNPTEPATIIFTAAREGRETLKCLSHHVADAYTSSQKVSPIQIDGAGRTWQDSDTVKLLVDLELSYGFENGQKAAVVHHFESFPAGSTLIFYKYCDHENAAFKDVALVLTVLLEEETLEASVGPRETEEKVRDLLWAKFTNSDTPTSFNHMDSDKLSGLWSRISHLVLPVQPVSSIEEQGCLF

[16] = E. coli growth modulation, two-sided OD650, primary screen, E. coli filamentation project, strain DRC41, 24 h (AID 1093); details: OD650, 24 h, higher = more signal, called active from +8 up or from −8 down;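 further: MC1000 strain lacking acrAB efflux and sulA so SOS filamentation is blocked; test concentration not given here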
[17] = small-molecule microarray binders of probe aLefty2, primary screen, biochemical, biotinylated probe, 635/667 nm fluorescence (AID 1094); details: higher = more signal;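 further: score merges spot fluorescence near 667 nm with spot signal-to-noise ratio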
[18] = test system: Noggin (protein binding on small-molecule microarray); assay: Noggin binders on small-molecule microarray, primary screen, biochemical, 635/667 nm fluorescence (AID 1095); details: 635 nm fluorescence, higher = more signal;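 further: score merges 667 nm feature fluorescence with signal to noise over triplicate slides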
[19] = biological target: Neurogenic locus notch homolog protein 3 (Homo sapiens) (UniProt Q9UM47); assay: NOTCH3 binders on small-molecule microarray, primary screen, biochemical, 635/667 nm fluorescence (AID 1096); details: NOTCH3 binding, 635 nm fluorescence, higher = more signal
[20] = small-molecule microarray binders of probe aEGFR, primary screen, biochemical, biotinylated probe, 635/667 nm fluorescence (AID 1097); details: higher = more signal;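 further: probe is a biotinylated anti-EGFR antibody binding compounds printed on slides; score combines fluorescence near 667 nm and signal to noise of each spot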

| Compound | composite z-score [1] | composite z-score [2] | composite z-score [3] | composite z-score [4] | composite z-score [5] | composite z-score [6] | composite z-score [7] | z-score [8] | composite z-score [9] | composite z-score [10] | composite z-score [11] | z-score [12] | z-score [13] | z-score [14] | composite z-score [15] | z-score [16] | composite z-score [17] | composite z-score [18] | composite z-score [19] | composite z-score [20] |
| --- | --- | --- | --- | --- | --- | --- | --- | --- | --- | --- | --- | --- | --- | --- | --- | --- | --- | --- | --- | --- |
| CCCNC(=O)[C@@]1(Sc2ccc(C)cc2)CC(=O)N(C(C)C)[C@@H]1c1ccc(CO)cc1I | 1.2 | 0.0023 | -0.104 | -0.77 | -1.06 | 1.98 | -0.0039 | -0.733 (inactive) | -0.433 | -0.0994 | 1.28 | -1.08 (inactive) | -0.877 (inactive) | 1.79 (inactive) | 2.73 | -0.157 (inactive) | 0.0444 | -0.719 | -1.2 | -0.252 |
| NC(=O)[C@H]1[C@@H]2C(=O)O[C@@H](c3ccccc3)[C@@H](c3ccccc3)N2[C@@H](c2ccc(O)cc2)[C@]12C(=O)Nc1ccccc12 | 0.339 | -1.11 | -0.128 | -0.171 | -1.37 | 1.81 | 0.653 | -0.977 (inactive) | -0.442 | -0.137 | -0.472 | 0.446 (inactive) | -0.732 (inactive) | 0.659 (inactive) | 2.99 | 0.13 (inactive) | -0.139 | -1.18 | -1.03 | -0.356 |
| C=C(COC)/C(=C/C[C@H](OC(C)=O)c1cccc(OCCO)c1)c1cnc2ccccc2c1 | -0.194 | 0.569 | -0.0325 | 1.05 | 1.26 | 0.743 | 1.11 | 1.46 (inactive) | 0.654 | 0.107 | 1.53 | 1.25 (inactive) | -0.0332 (inactive) | 1.03 (inactive) | 2.18 | -0.094 (inactive) | -0.0415 | 1.64 | 1.04 | -0.0267 |
| C=CCNC(=O)[C@H]1[C@@H]2C(=O)O[C@@H](c3ccccc3)[C@@H](c3ccccc3)N2[C@@H](c2ccc(OCCO)cc2)[C@]12C(=O)N(C(=O)OCCOC)c1ccc(C#Cc3ccc(OC)cc3)cc12 | 0.0886 | 0.91 | -0.0252 | 0.713 | 0.897 | 0.671 | 1.12 | 0.0138 (inactive) | 0.111 | -0.335 | 1.41 | 1.2 (inactive) | 0.927 (inactive) | 6.91 (inactive) | 2.47 | 2.63 (inactive) | -0.0154 | 1.04 | 1.09 | -0.0164 |
| COc1ccc(C#Cc2ccc3c(c2)[C@]2(C(=O)N3)[C@H](C(=O)Nc3nc4ccccc4s3)[C@H]3C(=O)O[C@H](c4ccccc4)[C@H](c4ccccc4)N3[C@@H]2c2ccccc2OCCO)cc1 | -0.0541 | 0.125 | -0.024 | 0.313 | 0.98 | 0.907 | 0.919 | 0.716 (inactive) | 0.723 | 0.176 | 1.36 | 2.56 (inactive) | 1.53 (inactive) | 1.59 (inactive) | 3.08 | 2.62 (inactive) | -0.0949 | 0.486 | 1.13 | -0.106 |
